The values that follow come from PubChem BioAssay (NCATS).

Records with an inconclusive call do not appear. Active and inactive are the calls of the source. Unless noted, calls follow the shape of the dose curve; as a rule, active = well fitted curve in the direction sought with a large enough effect; inconclusive = small, poorly fitted or top-dose-only effect, or another doubt; inactive = no such curve, though single readings can be large; an effect the other way counts as inactive or inconclusive.

In assay [1] the target is N-terminal Xaa-Pro-Lys N-methyltransferase 1 (Homo sapiens) (UniProt Q9BV86). As to the kind of experiment: Confirmatory qHTS for Inhibitors of N-terminal methyltransferase 1 (NTMT1): MTaseGlo Assay (AID 1645874). Also: nearly all actives have a fitted effect of over 65% in size. Also: potency is read from the fitted curve at half-maximal effect.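 As to activity change, negative = inhibition: luminescence from SAH made as NTMT1 methylates SPKRIA peptide using SAM; 0% = DMSO control and -100% = no-enzyme control.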 The essentials: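 qHTS format: NTMT1 125 nM, SAM 100 uM, peptide SPKRIA 1 uM final; 15 min compound preincubation, 30 min reaction at room temperature. MTase-Glo luminescence.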
A general note: Quantitative high-throughput screening tests each substance at several concentrations.

Assay [2] concerns NIH3T3. Kind of assay: Cytotoxic Profiling of Annotated Libraries Using Quantitative High-Throughput Screening (AID 1296008). Also: nearly all actives have a fitted effect of over 60% in size. Also: potency is read from the fitted curve at half-maximal effect. As to max response: % is scaled to controls: 0 for no effect and ±100 for the full control effect. To be noted: Five cell lines viability, CellTiter-Glo ATP luminescence, 48-72 h; max response: stronger effect = lower value. In short, it runs like this:
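Cells exposed to compounds for 48 or 72 hr at 37 degrees Celsius. Viability read as ATP-coupled luminescence with CellTiter-Glo after 10 min at room temperature.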

Assay [3] concerns Zika virus NS2B-NS3 protease (linked construct). Kind of assay: Confirmatory screen NINDS AMC qHTS for Zika virus inhibitors (AID 1347152). Also: potency is read from the fitted curve at half-maximal effect; nearly all actives have a fitted effect of over 70% in size. In short, it runs like this: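 IC50s from 4-parameter Hill fits of percent inhibition, based on AMC fluorescence gain (340/450 nm) over 15 min with 10 microM Bz-Nle-KRR-AMC. Enzyme: 1 nM linked NS2B-NS3 in Tris-HCl pH 8.0; 15-min compound preincubation.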

Assay [4] is described as follows: Confirmatory screen NINDS Rhodamine qHTS for Zika virus inhibitors (AID 1347161). Also: potency is read from the fitted curve at half-maximal effect; nearly all actives have a fitted effect of over 60% in size. In short, it runs like this: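 In 10 mM Tris-HCl pH 8.0 containing 0.01% Tween 20, linked NS2B-NS3 protease (25 nM final) is exposed to test compounds for 15 min. Cleavage of 1.5 microM Rhodamine110 substrate is tracked by fluorescence over 15 min.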
Assay [5] concerns Zika virus NS2B-NS3 protease (linked). As to the kind of experiment: 384 well plate NINDS AMC confirmatory qHTS for Zika virus inhibitors (AID 1347163). Also: potency is read from the fitted curve at half-maximal effect; nearly all actives have a fitted effect of over 50% in size. The essentials:
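Linked NS2B-NS3 protease (final 5 nM, 30 nM or 60 nM) was preincubated with compounds (final up to 1 mM) for ~15 minutes. Ac-VKTGKR-AMC substrate (final 30 microM) then reacted for 25 minutes at room temperature in the dark. Fluorescence (ex 355/em 460 nm) was normalized to no-enzyme and no-inhibitor controls.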

The test system of assay [6] is Zika virus NS2B-NS3 protease (linked construct). Kind of assay: 384 well plate NINDS Rhodamine confirmatory qHTS for Zika virus inhibitors (AID 1347164).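 Also: fluorescence from protease cleavage of Ac-LKRR-rhodamine 110 substrate; potency is read from the fitted curve at half-maximal effect; nearly all actives have a fitted effect of over 65% in size.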 In short, it runs like this: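 Fluorescence at 485/538 nm was measured 25 minutes after adding 10 microM Ac-LKRR-Rd substrate, in the dark at room temperature. The protease (5, 30 or 60 nM final) had been preincubated ~15 minutes with compound; aprotinin as control.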

A short description of assay [7]: Tertiary RLuc qRT-PCR qHTS assay for Zika virus inhibitors (AID 1347169). Also: potency is read from the fitted curve at half-maximal effect; nearly all actives have a fitted effect of over 55% in size. In short, it runs like this: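 Orthogonal cell-based readout: luminescence measured 1-1.5 hrs after adding live-cell Renilla substrate to Vero cells that had been infected with ZIKV-RLuc (MOI 1-2) post-compound, incubated 48-72 hrs at 37 degrees C.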
For orientation: Quantitative PCR measures a nucleic acid by following its amplification.

The subject of assay [8] is Zika virus NS2B-NS3 protease. As to the kind of experiment: Primary screen GU AMC qHTS for Zika virus inhibitors (AID 1347154).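 Also: 0% = no-inhibitor control and -100% = no-enzyme control; nearly all actives have a fitted effect of over 70% in size.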 In short, it runs like this:
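Unlinked Zika NS2B hydrophilic domain–NS3 protease complex at 25 nM in 10 mM Tris-HCl pH 8.0, 0.01% Tween 20, with an AMC peptide substrate. Fluorescence change (340/450 nm) over 15 min at room temperature, normalized to controls, fitted to 4-parameter Hill.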

A further assay deals with Furin (Homo sapiens) (UniProt P09958). Kind of assay: Furin counterscreen qHTS for Zika virus inhibitors (AID 1347149).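 Also: purified recombinant full-length human furin enzyme at 5 nM; fluorescence gain from furin cutting a BOC-RVRR-AMC peptide substrate over 15 min; top concentration of the series differs between compounds; plate controls were no-inhibitor control for no effect and no-enzyme control for full effect; nearly all actives have a fitted effect of over 70% in size.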 The essentials: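 Fluorogenic cleavage of BOC-RVRR-AMC (2 microM final, Km ~15 µM) was monitored (ex 340, em 450 nm) at 37C after 15 min RT preincubation of 5 nM furin with compounds in HEPES pH 7.0 buffer with CaCl2 and Triton X-100. Percent inhibition was fitted to a 4-parameter Hill curve.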
For orientation: Counterscreens check selectivity or assay interference.

The test system of assay [9] is Zika virus NS2B-NS3 protease (unlinked complex). As to the kind of experiment: Confirmatory screen GU AMC qHTS for Zika virus inhibitors (AID 1347153).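 Also: enzyme at 25 nM with substrate at 10 µM below its Km of 18.3 µM; potency is read from the fitted curve at half-maximal effect; nearly all actives have a fitted effect of over 70% in size.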 In short, it runs like this: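 Compounds were preincubated 15 min at room temperature with 25 nM noncovalent NS2B-NS3 protease at pH 8.0; AMC substrate added at 10 microM and 15-min fluorescence gain (340/450 nm) converted to percent inhibition, fitted 4-parameter.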

A short description of assay [10]: Vero cells viability qHTS for Zika virus inhibitors (AID 1347167). Also: potency is read from the fitted curve at half-maximal effect. The essentials: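 Cells seeded at 2.5 x 10^5 cells/mL in DMEM with 4% FBS and attached overnight at 37 degrees C, then exposed to compound for 24 to 48 hours. Viability read as ATP content by CellTiter Glo luminescence.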
Assay [11] in a line: Primary qHTS for small molecule stabilizers of the endoplasmic reticulum resident proteome: Secreted ER Calcium Modulated Protein (SERCaMP) assay (AID 1508630). Also: % is scaled to controls: 0 for no effect and ±100 for the full control effect. The essentials: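 GLuc-SERCaMP-expressing SH-SY5Y cells, pretreated 16 h with compound, are challenged with thapsigargin to empty ER calcium stores; after 4 h, coelenterazine is added directly to the medium and luminescence is imaged.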

Assay [12] can be described thus: NCATS anti-infectives library activity on HEK293 viability as a counter-qHTS vs the C. elegans viability qHTS (AID 1745854).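 Also: HEK293 cells exposed to compounds for 24 hr before the viability read; % is scaled to controls: 0 for no effect and ±100 for the full control effect.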 In short, it runs like this:
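HEK293 cells (1,500/well) exposed 24 hr at 37C to 1:5 titrations, up to 41.7 uM final; counter-screen to a C. elegans viability qHTS. Viability by CellTiter-Glo luminescence after 10 min at room temperature; digitonin as control.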

Assay [13] deals with NIH3T3. As to the kind of experiment: qHTS assay to identify novel small-molecules to repurpose for Merkel cell carcinoma treatment (AID 1296009). Also: nearly all actives have a fitted effect of over 60% in size. To be noted: MCC and control cell lines, CellTiter-Glo viability, 72 h; series mostly up to 9.27 µM. In short, it runs like this:
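Cells were treated for 72 hr at 37 degree celsius with compounds in 8- or 11-point dose response. Viability was read by CellTiter-Glo luminescence, normalized to no-cell (cytotoxicity) and DMSO controls.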

Assay [14] can be described thus: qHTS Assay for Lipid Storage Modulators (AID 1519; calls by dose curve; as to activity change, negative = inhibition: % is scaled to controls: 0 for no effect and ±100 for the full control effect). The note with it: Drosophila S3 cells, BODIPY lipid droplet/cell ratio, laser cytometry, cells loaded with oleic acid. In short, it runs like this:
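Cells seeded at 5,000 per well were treated with compounds over a concentration series and loaded with oleic acid (400 uM, as added). Lipid droplet fluorescence (488 nm excitation, 500-530 nm channel) was read by laser-scanning cytometry and normalized to 20 uM Triacsin C.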

In assay [15] the target is Ubiquitin carboxyl-terminal hydrolase 1 (Homo sapiens) (UniProt O94782). As to the kind of experiment: Inhibitors of USP1/UAF1: Pilot qHTS (AID 504865).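 Also: rhodamine fluorescence freed from ubiquitin-rhodamine substrate followed over time; top concentration of the series differs between compounds; % is scaled to controls: 0 for no effect and ±100 for the full control effect; nearly all actives have a fitted effect of over 35% in size.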 The essentials:
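Deubiquitinase activity followed as kinetic rhodamine fluorescence release from 150 nM Ub-Rho. 1 nM USP1/UAF1 with compound, after 15 min room-temperature preincubation, in HEPES pH 7.8 buffer containing TCEP, EDTA, BSA and Tween-20.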

Assay [16] can be described thus: S16 Schwann cell viability assay (CellTiter-Glo assay) (AID 624031). In short, it runs like this: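 Native S16 Schwann cells (rat), serum-containing medium, overnight attachment then 24 h drug exposure at 37 °C/5% CO2. CellTiter-Glo ATP signal; normalized to cell-free and vehicle wells.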
The nature of assay [17]: S16 Schwann cell PMP22 intronic element firefly luciferase assay (AID 624032).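 Also: plate controls were DMSO for no effect and PTC124 positive control mean for full effect; nearly all actives have a fitted effect of over 30% in size.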 In short, it runs like this:
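Rat S16 Schwann cells stably carrying firefly luciferase driven by a PMP22 intronic element, in 10% FBS, treated 24 h at 37 C. ONE-Glo luminescence normalized to PTC124 control and DMSO (0%); curves classed by r2, magnitude and activity.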

Assay [18] is described as follows: qHTS profiling for inhibitors of Plasmodium falciparum proliferation (AID 504749).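 Also: 0% = DMSO vehicle and full inhibition = artemisinin control; nearly all actives have a fitted effect of over 60% in size.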 To be noted: P. falciparum in erythrocytes, SYBR Green DNA, 72 h, at 28.7 µM (top of the series). The essentials:
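P. falciparum-infected erythrocytes (0.3% parasitemia, 2.5% hematocrit) incubated with compound 72 h at 37 C, 5% CO2. Parasite DNA detected by SYBR Green after lysis, overnight at room temperature; normalised to 0.29 uM artemisinin and DMSO.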

Chain of N-terminal Xaa-Pro-Lys N-methyltransferase 1 (Homo sapiens) (Q9BV86 whole entry, looked up): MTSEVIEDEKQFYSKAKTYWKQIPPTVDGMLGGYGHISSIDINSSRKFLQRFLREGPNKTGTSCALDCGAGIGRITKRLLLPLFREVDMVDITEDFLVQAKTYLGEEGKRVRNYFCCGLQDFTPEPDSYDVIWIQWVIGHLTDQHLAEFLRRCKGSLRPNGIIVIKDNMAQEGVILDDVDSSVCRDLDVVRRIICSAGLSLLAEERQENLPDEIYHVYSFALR
Chain of Ubiquitin carboxyl-terminal hydrolase 1 (Homo sapiens) (O94782 whole entry, looked up): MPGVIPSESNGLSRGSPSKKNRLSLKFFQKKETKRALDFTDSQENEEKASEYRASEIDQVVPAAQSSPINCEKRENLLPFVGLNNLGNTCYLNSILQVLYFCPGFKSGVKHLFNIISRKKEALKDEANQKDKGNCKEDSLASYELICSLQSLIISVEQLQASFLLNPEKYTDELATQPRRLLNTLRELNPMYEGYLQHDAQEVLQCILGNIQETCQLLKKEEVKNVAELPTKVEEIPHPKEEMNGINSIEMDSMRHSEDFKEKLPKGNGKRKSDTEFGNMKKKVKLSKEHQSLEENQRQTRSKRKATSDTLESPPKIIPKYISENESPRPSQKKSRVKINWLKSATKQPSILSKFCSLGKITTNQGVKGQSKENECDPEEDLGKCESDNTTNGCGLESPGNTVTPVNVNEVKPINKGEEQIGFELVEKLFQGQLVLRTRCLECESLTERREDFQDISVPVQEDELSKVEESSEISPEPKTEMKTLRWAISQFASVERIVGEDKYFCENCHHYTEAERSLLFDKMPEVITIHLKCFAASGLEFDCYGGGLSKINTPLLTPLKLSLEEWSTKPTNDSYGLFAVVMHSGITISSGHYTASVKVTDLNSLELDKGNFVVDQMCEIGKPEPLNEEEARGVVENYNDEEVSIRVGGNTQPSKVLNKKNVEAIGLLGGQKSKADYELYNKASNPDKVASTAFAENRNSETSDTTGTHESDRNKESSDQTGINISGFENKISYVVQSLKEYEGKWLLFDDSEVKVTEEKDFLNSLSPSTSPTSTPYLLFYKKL
Chain of Furin (Homo sapiens) (P09958 whole entry, looked up): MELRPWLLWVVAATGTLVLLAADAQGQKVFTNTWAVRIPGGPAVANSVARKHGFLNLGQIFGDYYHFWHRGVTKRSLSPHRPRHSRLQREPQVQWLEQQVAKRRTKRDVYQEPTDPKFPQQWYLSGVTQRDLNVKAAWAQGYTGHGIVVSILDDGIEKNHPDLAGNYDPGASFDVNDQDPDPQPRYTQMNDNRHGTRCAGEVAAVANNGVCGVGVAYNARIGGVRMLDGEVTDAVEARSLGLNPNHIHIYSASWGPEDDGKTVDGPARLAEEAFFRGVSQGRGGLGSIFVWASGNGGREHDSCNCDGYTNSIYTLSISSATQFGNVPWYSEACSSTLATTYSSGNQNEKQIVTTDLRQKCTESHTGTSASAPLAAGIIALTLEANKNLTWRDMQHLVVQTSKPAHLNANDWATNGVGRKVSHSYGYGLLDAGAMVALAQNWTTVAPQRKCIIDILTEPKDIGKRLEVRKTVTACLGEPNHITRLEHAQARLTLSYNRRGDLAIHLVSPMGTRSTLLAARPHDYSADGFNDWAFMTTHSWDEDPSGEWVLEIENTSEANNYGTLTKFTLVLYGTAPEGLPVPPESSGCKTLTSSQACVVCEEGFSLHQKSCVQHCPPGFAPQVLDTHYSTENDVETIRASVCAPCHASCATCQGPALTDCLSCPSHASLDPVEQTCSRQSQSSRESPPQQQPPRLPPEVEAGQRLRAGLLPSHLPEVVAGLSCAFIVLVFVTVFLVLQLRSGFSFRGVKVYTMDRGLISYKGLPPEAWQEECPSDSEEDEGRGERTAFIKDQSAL

Consider `CC(C)(C)c1ccc(-c2nc3ccccc3[nH]2)cc1`, for which the Potency in [1] is 8.91 µM (active).
With `CCN1CCN(Cc2ccc(-c3cc4c(NC(C)c5ccccc5)ncnc4[nH]3)cc2)CC1` (configuration not stated), the Potency with NIH3T3 [2] was 8.2 µM (active).
Same read-out and setting: the value for `C[C@@H]1COCCN1c1cc(C2(S(C)(=N)=O)CC2)nc(-c2ccnc3[nH]ccc23)n1` (some centres not stated) was 4.17 µM (active).
As for `O=C(NCc1ccc(Oc2ccccc2)cc1)c1nc(-c2cc(Br)c(O)c(Br)c2)no1`, the Potency in assay [3] was 13.9 µM (active); in [4], 2.21 µM (active); in [5] it was 2.51 µM (active); in assay [6] it was 1.58 µM (active); in assay [7], 8.29 µM (active).
Consider `CC1CCC2C(=CCC(O)C2(C)C)C1(C)Cc1c(O)cc(CO)c(C=O)c1O` (configuration not stated), for which the Potency in assay [4] was 27.3 µM (active).
As to `COc1cc([C@@H](CC(=O)O)c2ccc(C)c(CN3C[C@@H](C)Oc4ccccc4S3(=O)=O)c2)cc2nnn(C)c12`, in the assay on NIH3T3 [2], the max response was 3.5% (inactive).
In the case of `Oc1ccc(Nc2nc(-c3ccc(Cl)cc3)cs2)cc1`, the Potency entry in assay [8] was “inactive”.
In the case of `CC1CCN(C(c2ccc(F)cc2)c2ccc(C(C)C(=O)O)cc2-c2ccc(C(F)(F)F)cc2)CC1` (configuration not stated), the Potency result in the assay with Furin (Homo sapiens) was “inactive”. Further, the Potency in assay [3] was 13.9 µM (active); in assay [9] it was 15.6 µM (active); in assay [4], 3.12 µM (active); in [5] it was 0.891 µM (active); in assay [6], 2.51 µM (active); in assay [10], 18.6 µM (active). Besides, the Potency in assay [7] is 6.58 µM (active).
With `O=C(NC(NC(=S)Nc1ccc(F)c([N+](=O)[O-])c1)C(Cl)(Cl)Cl)C(c1ccccc1)c1ccccc1` (configuration not stated), the Potency result in assay [8] and in [11] was “inactive” throughout.
For `COc1ccccc1NC(=O)Nc1ccc2ccccc2c1`, in assay [1], the Potency entry is “inactive”.
For the compound `CCOC(=O)c1cccc(CNc2ccc(N(C)C(=O)Nc3ccccc3)cc2)c1`, the result in [12] was inactive.
Regarding `C=C1[C@@H](C2=CC(=O)OC2)CC[C@@]2(O)[C@@H]1CC1[C@H]2CC[C@@H]2C[C@@H](O[C@H]3O[C@@H](C)[C@@H](O[C@@H]4O[C@H](CO[C@@H]5O[C@H](CO)[C@@H](O)[C@H](O)[C@H]5O)[C@@H](O)[C@H](O)[C@H]4O)[C@H](OC)[C@H]3O)CC[C@]12C` (some centres not stated), the Potency result in the assay on NIH3T3 [13] was “inactive”.
Regarding `CCCCC(=O)N(Cc1ccc(-c2ccccc2-c2nn[nH]n2)cc1)C(C(=O)O)C(C)C` (configuration not stated), the activity change, negative = inhibition in [14] (at 57.5 µM (top of the series)) was -6.27% (inactive). Also, the max response is 7.79% in assay [14] (measured here: cell count channel max response) and 4.86% in [14] (measured here: lipid channel max response). In addition, the Potency entry in [15] and in [17] was “inactive” throughout. Besides, the outcome in [16] was inactive. Moreover, the activity, negative = inhibition was 9.14% (inactive) in assay [18] (parasite line A) and 6.89% (inactive) in assay [18] (parasite line B).
